Reference: PubChem BioAssay
Calls of active or inactive are those of the source.

What was measured:
[1] = compound effects on lung adenocarcinoma cell viability – A549, calcein-AM fluorescence, 48 h, basal, profiling panel (AID 1162); conditions: higher = more signal
[2] = compound effects on differentiated 3T3-L1 adipocyte viability – cell-based, 3T3-L1 adipocytes, calcein-AM fluorescence, 48 h, basal, profiling panel (AID 1163); conditions: 3T3-L1 adipocytes viability, higher = more signal
[3] = compound effects on hepatocellular carcinoma cell viability – HepG2, calcein-AM fluorescence, 48 h, basal, profiling panel (AID 1164); conditions: higher = more signal
[4] = compound effects on multiple myeloma cell viability – MM1S, calcein-AM fluorescence, 48 h, basal, profiling panel (AID 1165); conditions: higher = more signal
[5] = calcein-AM signal in unstimulated myeloma cells – cell-based, calcein-AM fluorescence, 48 h, PK04 Diversity Set, profiling panel (AID 1166); conditions: RPMI8226 myeloma viability, higher = more signal;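 also: cells grown under basal conditions without added stimulus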
[6] = JC-1 mitochondrial signal, unstimulated HepG2 cells – cell-based, JC-1 fluorescence, 24 h, 100 nL compound, profiling panel (AID 1167); conditions: HepG2 mitochondrial potential, higher = more signal
[7] = JC-1 mitochondrial signal, unstimulated adipocytes – cell-based, JC-1 fluorescence, 3T3-L1 adipocytes, 24 h, 100 nL compound, profiling panel (AID 1168); conditions: JC-1 mitochondrial fluorescence, higher = more signal, called active from +8 up or from −8 down
[8] = JC-1 mitochondrial signal, unstimulated myeloma cells – cell-based, JC-1 fluorescence, RPMI8226, 24 h, 100 nL compound, profiling panel (AID 1169); conditions: JC-1 mitochondrial potential fluorescence, higher = more signal
[9] = JC-1 mitochondrial signal, unstimulated MM1S myeloma – cell-based, JC-1 fluorescence, 24 h, 100 nL compound, profiling panel (AID 1170); conditions: MM1S mitochondrial potential, higher = more signal
[10] = resazurin metabolic signal in A549 cells – cell-based, resazurin fluorescence, 24 h, PK04 Diversity Set, profiling panel (AID 1171); conditions: A549 viability, higher = more signal, called active from +8 up or from −8 down
Also: test concentration not given here.

| SMILES | z-score [1] | z-score [2] | z-score [3] | z-score [4] | z-score [5] | z-score [6] | z-score [7] | z-score [8] | z-score [9] | z-score [10] |
| --- | --- | --- | --- | --- | --- | --- | --- | --- | --- | --- |
| O=C1c2ccccc2[C@](Cc2ccccc2I)(C(=O)NC2CC2)[C@H](c2ccc(CO)cc2)N1C1CCCCC1 | 0.818 | 0.835 | 0.677 | -1.02 | -1.98 | 2.11 | 0.252 (inactive) | -0.482 | -0.299 | 0.91 (inactive) |
| Cc1ccc(C(C)CC(O)C2C=CC3C(=O)N(C)C(=O)C3N2NC(=O)OC(C)(C)C)o1 (stereo not given) | 0.987 | -0.515 | 0.917 | -0.193 | -0.883 | -0.768 | -0.632 (inactive) | -0.876 | -0.357 | 0.543 (inactive) |
| CC(=O)NCCCC[C@@H]1NC(=O)[C@@H]2C[C@H](C(=O)NCCCCCCNC(=O)CS)[C@H](c3cccc(OCCO)c3)N2C1=O | 0.0596 | -0.834 | 0.282 | 0.211 | 0.132 | -0.387 | 0.0104 (inactive) | -0.811 | -0.333 | -0.435 (inactive) |
| COC(=O)c1c(CC[C@@H](CO)NC(=O)N[C@H](Cn2cc(Cc3ccccc3)nn2)C(C)C)oc(C(C)=O)c1C(=O)OC | -0.138 | 1.62 | 0.141 | 0.486 | -0.298 | -0.0757 | 1.58 (inactive) | 0.4 | 0.492 | -0.896 (inactive) |
| COc1ccc([Si](C)(C)[C@H]2[C@H](CCO)O[C@@]3(C(=O)N(C)c4c(Br)cc(C)cc43)[C@@H]2C)cc1 | -4.21 | -1.8 | -4.77 | -2.69 | -4.31 | -2.21 | 0.343 (inactive) | -1.05 | -2.29 | -6.97 (inactive) |
| COc1ccc(C(O)C2C=CC3C(=O)NC(=O)C3N2Nc2ccccn2)cc1 (stereo not given) | -0.483 | -0.0402 | -0.454 | -0.632 | 0.202 | -0.69 | -0.0063 (inactive) | -0.143 | 0.0564 | -0.582 (inactive) |
| COc1ccc(C(O)C2C=CC3C(=O)N(c4ccccc4)C(=O)C3N2Nc2ccc(C(C)C)cc2)cc1OCc1ccccc1 (stereo not given) | 0.997 | -1.42 | 0.915 | -0.737 | -0.63 | -0.318 | -0.116 (inactive) | -0.427 | -0.173 | -0.193 (inactive) |
| C=C(/C(=C/C[C@@H](OC(C)=O)c1ccc(OCCO)cc1)c1cnc2ccccc2c1)C(C)C | 2.72 | 1.39 | 1.25 | -0.924 | 0.559 | 2.07 | -1.27 (inactive) | -0.139 | -1.17 | 0.685 (inactive) |
| COc1ccc(NN2C(C(O)c3ccc([N+](=O)[O-])cc3)C=CC3C(=O)N(C4CCCCC4)C(=O)C32)cc1 (stereo not given) | 0.0649 | -1.33 | 0.52 | 0.538 | -0.465 | -0.0181 | 0.369 (inactive) | 0.919 | -1.71 | 1.01 (inactive) |
| C=C[C@H](COC(C)=O)N(C(=O)OC(C)(C)C)S(=O)(=O)c1ccc(Br)cc1 | 1.67 | 0.49 | 1.36 | -0.138 | 0.0593 | -0.87 | -0.614 (inactive) | -0.931 | -0.406 | 0.708 (inactive) |
| CN1C(=O)C2C=CC(C(O)c3ccc(-c4ccccc4)s3)N(N(c3ccccc3)c3ccccc3)C2C1=O (stereo not given) | 0.281 | -0.905 | 0.391 | -0.616 | 0.275 | 0.748 | -1.98 (inactive) | -1.05 | -0.434 | -0.434 (inactive) |
| O=C1[C@H]2C=C(Br)[C@H](C[C@@H]2OCCCCO)[C@@]12CO2 | -0.0982 | -1.26 | -0.141 | -0.723 | -2.13 | -1.48 | 0.026 (inactive) | -0.88 | -0.147 | -0.621 (inactive) |
| CCCCCC1=C2CNC(CCC)(C(=O)OC)C=C2C(C)C1=O (stereo not given) | -1.22 | -0.388 | 0.62 | 0.0829 | -0.282 | -0.24 | -0.283 (inactive) | -0.18 | -1.13 | -0.606 (inactive) |
| CCCCCCC#C[Si](O[C@H](c1ccccc1)c1cn([C@H](CO)Cc2ccccc2)nn1)(C(C)C)C(C)C | 1.77 | -0.121 | -0.407 | -0.178 | -0.542 | 0.338 | -0.94 (inactive) | -0.229 | -1.75 | 0.419 (inactive) |
| COCCOC(=O)N1C(=O)[C@@]2(c3cc(C#CC4=CCCCC4)ccc31)[C@H](C(=O)Nc1nc3ccccc3s1)[C@H]1C(=O)O[C@H](c3ccccc3)[C@H](c3ccccc3)N1[C@@H]2c1ccc(OCCO)cc1 | -0.104 | 0.747 | 0.185 | -0.953 | -0.856 | -2.95 | 0.662 (inactive) | -0.583 | -1.12 | -0.309 (inactive) |
